Reference: PubChem BioAssay (NCATS)
A number with no mark means an inactive call. Inconclusive results are not listed. Where a call stands in place of a potency, no number is given. The source made the active and inactive calls. Unless noted, calls follow the shape of the dose curve; as a rule, active = well fitted curve in the direction sought with a large enough effect; inconclusive = small, poorly fitted or top-dose-only effect, or another doubt; inactive = no such curve, though single readings can be large; an effect the other way counts as inactive or inconclusive.

Experiments:
[1] = target: Nuclear receptor subfamily 1 group I member 3 (Homo sapiens) (UniProt Q14994); assay: Primary qHTS for antagonist of constitutive androstane receptor (CAR) against the NCATS DSHEA and TCM libraries (AID 1794836);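 also: HepG2 cells stably expressing hCAR with CYP2B6 luciferase reporter stimulated by CITCO; series mostly up to about 40 µM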
Summary of the method: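 Antagonist mode: CAR reporter luminescence (ONE-Glo) in HepG2-CYP2B6-hCAR cells stimulated with 48 uM CITCO (final) over 24 h at 37 C, compounds titrated; viability read first by CellTiter-Fluor fluorescence.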

[2] = NCATS anti-infectives library activity on HEK293 viability as a counter-qHTS vs the C. elegans viability qHTS (AID 1745854);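 also: HEK293 cells exposed to compounds for 24 hr before the viability read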; also: potency is read from the fitted curve at half-maximal effect
Summary of the method: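 Compound titrations (final up to 41.7 uM) were incubated with HEK293 cells for 24 hr at 37C under 5% CO2. Viable cells were quantified with CellTiter-Glo after 10 min at ambient temperature.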

[3] = NCATS anti-infectives library activity on the primary C. elegans qHTS viability assay (AID 1745855; calls by dose curve)
Summary of the method: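 Titration-based screen in worms: eggs hatched overnight in M9, L1 larvae fed TOP10 capsules in S medium with compound, incubated 21 °C for 7 days; fluorescent objects gated by size and intensity at days 0, 3 and 7.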

[4] = Viability counterscreen for agonist of constitutive androstane receptor (CAR) against the NCATS DSHEA and TCM libraries (AID 1794838)
Summary of the method: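 HepG2-CYP2B6-hCAR cells (2,500/well) attached 5 h, then got compounds plus 0.75 uM PK11195 final. After 24 h at 37C, viability read by CellTiter-Fluor fluorescence (Ex/Em 405/540 nm).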

[5] = target: Nuclear receptor subfamily 1 group I member 3 (Homo sapiens) (UniProt Q14994); assay: Primary qHTS for agonist of constitutive androstane receptor (CAR) against the NCATS DSHEA and TCM libraries (AID 1794839); conditions: Potency: CAR antagonist co-added at 0.75 µM unless noted;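 also: HepG2 cells expressing human CAR with a CYP2B6 reporter plus PK11195 antagonist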
Summary of the method: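 HepG2-CYP2B6-hCAR cells (2,500/well) were attached for 5 h, then treated for 24 h at 37 °C with compounds plus 0.75 µM PK11195. Luciferase luminescence (ONE-Glo) was read, with CellTiter-Fluor viability (Ex/Em 405/540 nm).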

[6] = HepG2 viability counterscreen (readout 2: ATP content) against the NCATS DSHEA and TCM libraries (AID 1794840);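 also: HepG2 cells exposed to substances for about 24 h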
Summary of the method: (§1)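 HepG2 cells (1,000 cells/well) attached ~4 h, then treated ~24 h at 37C with substances. Protease activity read by GF-AFC (25 uM final, 30 min, Ex/Em 380/510 nm); ATP content then by CellTiter-Glo luminescence.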

[7] = HepG2 viability counterscreen (readout 1: protease activity) against the NCATS DSHEA and TCM libraries (AID 1794841);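 also: cells exposed to compounds for about 24 h before the protease read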
Summary of the method: as §1

[8] = target: Cytochrome P450 2D6 (Homo sapiens) (UniProt P10635); assay: qHTS for inhibitors of CYP2D6 against the NCATS DSHEA and TCM libraries (AID 1919972); also: potency is read from the fitted curve at half-maximal effect
Summary of the method: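 qHTS, concentration–response format with most substances from 19.5 nM. CYP2D6 + pro-luciferin substrate, 15 min with compound, then 1x NADPH regen, 30–45 min RT dark. Glo detection 30 min, luminescence. Quinidine control.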

[9] = KB-3-1 P-gp reporter qHTS against the NCATS DSHEA and TCM libraries (AID 1919975)
Summary of the method: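 Parental KB-3-1 human cervical adenocarcinoma cells (500 cells/well, DMEM + 10% FBS) were treated with substances for ~72 h at 37C; viability was read by CellTiter-Glo luminescence.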

[10] = KB-8-5-11 P-gp reporter qHTS against the NCATS DSHEA and TCM libraries (AID 1919977)
Summary of the method: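 P-gp-overexpressing KB-8-5-11 cells (500/well) were plated in colchicine-free DMEM with 10% FBS, attached ~4 h, then exposed to substance titrations for ~72 h at 37C. Viability was read by CellTiter-Glo luminescence.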

[11] = qHTS Counterscreen for compound interference against the NCATS DSHEA and TCM libraries (AID 1919978); conditions: firefly luciferase detection reagent interference, luminescence
Summary of the method: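 D-luciferin (1 uM final) or 100 mM potassium phosphate buffer alone was preincubated 15 min at RT with compounds (19.5 nM to 39.8 uM final). Luciferin detection reagent was then added and luminescence read after 30 min at RT.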

[12] = Dual reporter qHTS for agonist of Pregnane X Receptor (hPXR) against the NCATS DSHEA and TCM libraries: Fluorescence readout (AID 1920058)
Summary of the method: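 In this qHTS counter-read, reporter-bearing HepG2 cells in charcoal-stripped serum received substances for approximately 24 h before viability was assessed fluorometrically with CellTiter-Fluor.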

[13] = target: Nuclear receptor subfamily 1 group I member 2 (Homo sapiens) (UniProt O75469); assay: Dual reporter qHTS for agonist of Pregnane X Receptor (hPXR) against the NCATS DSHEA and TCM libraries: Luminescence readout (AID 1920059); also: potency is read from the fitted curve at half-maximal effect
Summary of the method: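 Luminescent PXR reporter read (ONE-Glo) after a CellTiter-Fluor viability read, following 24 h, 37C treatment of HepG2 cells stably carrying hPXR-Luc.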

[14] = target: Nuclear receptor subfamily 1 group I member 2 (Homo sapiens) (UniProt O75469); assay: Dual reporter qHTS for antagonist of Pregnane X Receptor (hPXR) against the NCATS DSHEA and TCM libraries: Luminescence Readout (AID 1920060)
Summary of the method: (§2)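 Rifampicin-stimulated (2 uM final) hPXR-luciferase HepG2 cells were treated for 24 h with DSNP/TCM substances. Viability came from CellTiter-Fluor fluorescence, reporter activity from ONE-Glo luminescence.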

[15] = Dual reporter qHTS for antagonist of Pregnane X Receptor (hPXR) against the NCATS DSHEA and TCM libraries: Fluorescence Readout (AID 1920061)
Summary of the method: as §2

[16] = target: Cytochrome P450 2C9 (Homo sapiens) (UniProt P11712); assay: qHTS for inhibitors of CYP2C9 against the NCATS DSHEA and TCM libraries (AID 1919973);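 also: luminogenic pro-luciferin CYP2C9 substrate turned into luciferin with NADPH regeneration; series mostly up to about 34 µM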
Summary of the method: (§3)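 Isoform-specific enzyme and substrate levels; enzyme-free wells as background. Reaction: 1x NADPH regenerating system, 30-45 min, room temperature, shielded from light; luminescent detection reagent added, 30 min.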

[17] = target: Cytochrome P450 2C19 (Homo sapiens) (UniProt P33261); assay: qHTS for inhibitors of CYP2C19 against the NCATS DSHEA and TCM libraries (AID 1919974);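 also: luminescence from luciferin released by CYP2C19 oxidation of a pro-luciferin substrate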
Summary of the method: as §3

Chain of Nuclear receptor subfamily 1 group I member 3 (Homo sapiens) (Q14994 whole entry, looked up): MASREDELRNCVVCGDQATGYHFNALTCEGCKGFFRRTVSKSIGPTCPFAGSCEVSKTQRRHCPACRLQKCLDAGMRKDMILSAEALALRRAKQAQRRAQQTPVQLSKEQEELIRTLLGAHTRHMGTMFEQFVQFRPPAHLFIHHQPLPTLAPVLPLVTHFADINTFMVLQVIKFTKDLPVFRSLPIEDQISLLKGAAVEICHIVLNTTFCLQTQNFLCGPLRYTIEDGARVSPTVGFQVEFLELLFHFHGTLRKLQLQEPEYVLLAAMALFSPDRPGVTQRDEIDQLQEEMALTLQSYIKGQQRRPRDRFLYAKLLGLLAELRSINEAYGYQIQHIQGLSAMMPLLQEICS
Chain of Nuclear receptor subfamily 1 group I member 2 (Homo sapiens) (O75469 whole entry, looked up): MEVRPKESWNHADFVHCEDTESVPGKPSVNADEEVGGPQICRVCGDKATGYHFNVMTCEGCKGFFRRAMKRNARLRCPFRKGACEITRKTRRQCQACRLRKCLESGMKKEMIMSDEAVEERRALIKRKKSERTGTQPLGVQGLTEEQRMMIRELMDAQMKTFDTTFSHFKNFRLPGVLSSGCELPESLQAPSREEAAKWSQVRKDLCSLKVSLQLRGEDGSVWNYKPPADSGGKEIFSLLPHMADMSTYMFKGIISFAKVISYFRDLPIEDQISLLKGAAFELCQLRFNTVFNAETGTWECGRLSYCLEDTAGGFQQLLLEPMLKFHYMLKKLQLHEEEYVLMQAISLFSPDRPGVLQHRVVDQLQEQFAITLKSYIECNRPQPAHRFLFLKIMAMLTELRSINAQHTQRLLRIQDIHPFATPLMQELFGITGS
Chain of Cytochrome P450 2D6 (Homo sapiens) (P10635 whole entry, looked up): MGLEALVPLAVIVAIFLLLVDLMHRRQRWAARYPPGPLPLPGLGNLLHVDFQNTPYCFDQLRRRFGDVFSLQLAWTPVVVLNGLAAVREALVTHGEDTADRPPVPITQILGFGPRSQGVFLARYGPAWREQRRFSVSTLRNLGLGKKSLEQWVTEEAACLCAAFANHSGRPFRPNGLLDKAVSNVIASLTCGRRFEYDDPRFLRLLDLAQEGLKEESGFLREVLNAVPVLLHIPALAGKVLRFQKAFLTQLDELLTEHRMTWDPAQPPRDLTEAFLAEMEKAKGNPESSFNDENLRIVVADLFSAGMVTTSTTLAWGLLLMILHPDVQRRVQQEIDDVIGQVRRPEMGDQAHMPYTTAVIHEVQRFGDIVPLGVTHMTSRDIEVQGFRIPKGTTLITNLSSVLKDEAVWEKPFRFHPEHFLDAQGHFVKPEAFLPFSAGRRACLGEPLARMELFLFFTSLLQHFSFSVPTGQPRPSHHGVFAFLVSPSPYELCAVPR
Chain of Cytochrome P450 2C19 (Homo sapiens) (P33261 whole entry, looked up): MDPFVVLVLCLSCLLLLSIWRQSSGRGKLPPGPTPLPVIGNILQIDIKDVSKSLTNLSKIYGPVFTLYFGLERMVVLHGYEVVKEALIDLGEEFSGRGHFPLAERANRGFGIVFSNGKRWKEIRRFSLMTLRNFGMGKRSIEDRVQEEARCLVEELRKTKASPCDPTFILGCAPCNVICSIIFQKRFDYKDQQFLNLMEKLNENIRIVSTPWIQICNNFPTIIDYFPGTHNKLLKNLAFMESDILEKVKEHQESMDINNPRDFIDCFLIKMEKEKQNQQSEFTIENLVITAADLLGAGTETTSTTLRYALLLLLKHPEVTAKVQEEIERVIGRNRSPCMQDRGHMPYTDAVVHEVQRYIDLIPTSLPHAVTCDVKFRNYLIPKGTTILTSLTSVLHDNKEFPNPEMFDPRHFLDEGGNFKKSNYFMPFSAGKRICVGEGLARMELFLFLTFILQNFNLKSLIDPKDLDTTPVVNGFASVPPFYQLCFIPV
Chain of Cytochrome P450 2C9 (Homo sapiens) (P11712 whole entry, looked up, canonical isoform): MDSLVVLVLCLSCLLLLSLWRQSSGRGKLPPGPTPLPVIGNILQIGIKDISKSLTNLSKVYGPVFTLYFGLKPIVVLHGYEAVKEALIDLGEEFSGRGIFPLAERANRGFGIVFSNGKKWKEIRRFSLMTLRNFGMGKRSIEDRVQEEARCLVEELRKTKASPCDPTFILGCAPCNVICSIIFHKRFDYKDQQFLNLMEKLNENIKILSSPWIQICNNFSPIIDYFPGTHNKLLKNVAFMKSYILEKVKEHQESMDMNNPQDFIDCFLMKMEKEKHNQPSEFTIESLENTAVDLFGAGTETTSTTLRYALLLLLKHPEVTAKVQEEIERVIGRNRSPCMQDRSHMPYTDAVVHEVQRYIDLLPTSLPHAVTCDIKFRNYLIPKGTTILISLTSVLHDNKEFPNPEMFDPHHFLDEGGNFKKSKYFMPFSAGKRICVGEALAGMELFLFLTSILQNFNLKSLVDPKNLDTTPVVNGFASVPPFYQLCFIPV

## C[C@@H]1OC(O[C@H]2[C@H](O)[C@@H](O)[C@H](OC[C@H]3O[C@@H](OC(=O)[C@]45CCC(C)(C)C[C@@H]4C4=CCC6[C@@]7(C)CC[C@H](OC8OC[C@H](O)[C@H](O)[C@H]8OC8O[C@@H](C)[C@H](O)[C@@H](O)[C@H]8O)[C@@](C)(CO)C7CC[C@@]6(C)[C@]4(C)CC5)[C@H](O)[C@@H](O)[C@@H]3O)O[C@@H]2CO)[C@H](O)[C@H](O)[C@H]1O (stereo partly drawn)
[1]
  Potency: inactive

## Nc1cccc(C(OCCN2CCCCC2)c2cc3nccc(C(=O)O)c3s2)c1 (stereo not drawn)
[2]
  Potency: inactive

## CC[C@H]1CN2CCc3cc(OC)c(OC)cc3[C@@H]2C[C@@H]1C[C@H]1NCCc2cc(O)c(OC)cc21
[2]
  Potency: inactive
[3]
  Potency: inactive

## O=C(OC[C@H]1O[C@@H](OC(=O)c2cc(O)c(O)c(O)c2)[C@H](OC(=O)c2cc(O)c(O)c(O)c2)[C@@H](OC(=O)c2cc(O)c(O)c(O)c2)[C@@H]1O)c1cc(O)c(O)c(O)c1
[1]
  Potency: inactive

## Nc1ncnc2c1ccn2[C@@H]1O[C@H](CO)[C@@H](O)[C@H]1O
[2]
  Potency: 1.12 µM (active)

## C=C1CC/C=C(/C)CC[C@@H]2[C@@H]1CC2(C)C
[1]
  Potency: inactive

## COc1cc2c(cc1O)CC1NCCc3cc(OC)c(OC)c-2c31 (stereo not drawn)
[1]
  Potency: inactive
[4]
  outcome: inactive
[5]
  Potency: inactive
[6]
  outcome: inactive
[7]
  outcome: inactive
[8]
  Potency: 6.31 µM (active)
[9]
  outcome: inactive
[10]
  Potency: inactive
[11]
  max response: -2.18%
[12]
  outcome: inactive
[13]
  Potency: inactive
[14]
  outcome: inactive
[15]
  outcome: inactive

## O=C(O)CC(O)(C(=O)O)C(O)C(=O)O (stereo not drawn)
[1]
  Potency: inactive

## O=C(Nc1ccccc1F)N[C@@H]1N=C(c2ccccc2)c2ccccc2NC1=O
[2]
  Potency: inactive

## COC(=O)C[C@@](O)(CCC(C)(C)O)C(=O)O[C@@H]1C(OC)=C[C@]23CCCN2CCc2cc4c(cc2[C@@H]13)OCO4
[3]
  Potency: inactive

## COC(=O)C1=CO[C@@H](C)[C@@H]2CN3CC[C@@]4(C(=O)Nc5ccccc54)[C@@H]3CC12 (stereo partly drawn)
[1]
  Potency: inactive
[4]
  outcome: inactive
[5]
  Potency: inactive
[6]
  outcome: inactive
[7]
  outcome: inactive
[8]
  Potency: inactive
[16]
  Potency: inactive
[17]
  Potency: inactive
[9]
  outcome: inactive
[10]
  Potency: inactive
[11]
  max response: 3.44%
[12]
  outcome: inactive
[13]
  Potency: 10 µM (active)
[14]
  outcome: inactive
[15]
  outcome: inactive
